From PubChem
CYP2C19 act: activators of human cytochrome P450 2C19. recombinant CYP2C19, luciferin-H EGE luminescence; hits give high values; 0 = fully inhibited enzyme, 1 = untreated enzyme. activation factor at 5 µM. 96,000 tested, under 10 active. AID 1025;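 active = activation factor of at least 2 at 5 µM in the primary screen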
PostGolgi yeast: growth inhibition of a yeast mutant, post-Golgi transport screen; post-Golgi transport phenotypic cell assay; inhibition, % at 10 µM; 98,000 compounds, 0.9% hits; AID 739;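 also: yeast cells grown in 1536-well plates; yeast grown about 18 h at 30C before absorbance read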
CYP2C19 inh: inhibitors of human CYP2C19 | P33261 | CYP2C19 Supersomes, luciferin-H EGE luminescence, 30 min | inhibition, % at 5 µM | 96,000 compounds, 21% hits | AID 778;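 active = CYP2C19 inhibition above a set limit at 5 µM in the primary screen, cut at about 50% in these data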
CYP2C9 activ: CYP2C9 (human) activation; recombinant CYP2C9, luciferin-H conversion, luminescence; hits give high values; factor 1 = untreated enzyme, 0 = blocked; activation factor at 5 µM; 96,000 compounds, 1.4% hits; AID 1024;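 active = activation factor of 2 or more for CYP2C9 at a 5 µM dose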
Target sequence (P11712 whole entry, looked up): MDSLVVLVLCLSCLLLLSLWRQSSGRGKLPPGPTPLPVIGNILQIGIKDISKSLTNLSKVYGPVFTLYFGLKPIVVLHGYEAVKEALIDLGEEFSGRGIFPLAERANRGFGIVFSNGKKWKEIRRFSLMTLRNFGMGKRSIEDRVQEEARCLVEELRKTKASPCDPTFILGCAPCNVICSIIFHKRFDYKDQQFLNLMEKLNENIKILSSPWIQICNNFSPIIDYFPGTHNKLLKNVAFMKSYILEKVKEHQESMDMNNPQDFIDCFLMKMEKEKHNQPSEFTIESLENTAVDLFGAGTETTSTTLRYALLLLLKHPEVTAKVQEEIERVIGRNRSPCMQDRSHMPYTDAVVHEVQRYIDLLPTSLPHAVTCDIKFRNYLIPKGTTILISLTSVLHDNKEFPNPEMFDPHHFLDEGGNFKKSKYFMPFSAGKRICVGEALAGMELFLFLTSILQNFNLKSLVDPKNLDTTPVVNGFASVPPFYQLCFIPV
PostGolgi ctrl: growth of the yeast control strain, post-Golgi counter-screen; efflux-deficient yeast background strain, growth absorbance A615, 16 h; inhibition, % at 10 µM; 98,000 compounds, 5% hits; AID 738
CYP2C9 inhib: human CYP2C9 inhibition; 96,000 compounds, 20% hits; inhibition, % at 5 µM; CYP2C9 Supersomes, luciferin-H conversion, luminescence;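 active = blocking of liver enzyme CYP2C9 beyond about 50% at 5 µM, limit read from the data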
Of the large screens only hits and unclear results are named; the others gave an inactive call. Most compounds without a hit are left out; they make up all but 32% or so of the library. Rule as the data show it, unless noted: active = inhibition above about 30%; inactive = the rest.

CCOc1ccccc1N(C(=O)c1ccco1)C(C(=O)NC1CCCC1)c1cccnc1 (stereo not given)	CYP2C19 inh 56
CCN(CC)C(=O)C(=O)c1cccn1-c1cccc(Cl)c1C#N	CYP2C19 inh 81.0
COc1ccc(C(=O)/C=C/c2cccs2)c(OC(=O)c2cccc([N+](=O)[O-])c2)c1	CYP2C9 inhib 50
CCCc1[nH]nc2c1C(c1ccc(OC(=O)N3CCOCC3)cc1)C(C#N)=C(N)O2 (stereo not given)	none
Cn1c(SCc2ccccc2Cl)nc(C(F)(F)F)cc1=O	none
Nn1cc(-c2ccccc2)nc1SCC(=O)NCCN1C(=O)CSC1=O	CYP2C19 inh 60
CC1Cc2nc(SCC(=O)Nc3nc4ccccc4s3)n(C)c(=O)c2S1 (stereo not given)	CYP2C19 inh 96.8, CYP2C9 inhib 97.8
COC(=O)c1ccccc1NC(=O)CSc1nc(-c2ccco2)cc(C(F)(F)F)n1	none
O=C(CN1C(=O)C2C3C=CC(C3)C2C1=O)N1CC(=O)N(CCc2ccccc2)C(=O)C1 (stereo not given)	none
Cc1cc(N(C)C)c(C#N)c(=O)[nH]1	none
Cc1ccc(S(=O)(=O)Cc2ccc(C(=O)N3CCN(c4ccc(F)cc4)CC3)o2)cc1	CYP2C9 inhib 74
COc1ccccc1OCCC(=O)OCCN1C(=O)c2ccccc2C1=O	CYP2C19 inh 56
Cc1ccc(N2CC(C(=O)Nc3cc(C)on3)CC2=O)cc1 (stereo not given)	none
CC(C)(C)CC(=O)NCc1ccc(F)cc1	CYP2C19 inh 52.7
COC(=O)Nc1ccc(S(=O)(=O)NCCO)cc1	none
CCN(CCCNC(=O)COc1cc(=O)n(CC)c2ccccc12)Cc1ccccc1	PostGolgi ctrl 38.0
N#CC(c1nc2ccccc2nc1N1CCCC1)S(=O)(=O)c1ccccc1 (stereo not given)	PostGolgi ctrl 31.4
O=C(CCc1ccc(S(=O)(=O)NC2CCCCC2)cc1)N(Cc1ccccc1)Cc1ccccc1	CYP2C19 inh 70, CYP2C9 inhib 88
Cc1ccc2[nH]c(=O)c(CN(CCO)Cc3nnnn3CCc3ccccc3)cc2c1	CYP2C19 inh 71
O=c1oc2cc(OCc3nn[nH]n3)ccc2c2c1CCCC2	CYP2C19 inh 94.6, CYP2C9 inhib 96.3
Fc1ccccc1CSc1nc2ccccc2[nH]1	CYP2C19 inh 100, CYP2C9 inhib 85
CCOC(=O)CN1N=C(/C=C/c2ccc(OC)cc2)CCC1=O	none
CCCCC(CC)C(=O)NCc1ccccc1OC (stereo not given)	CYP2C19 inh 53.4
CCCS(=O)(=O)N1CCCC(C(=O)N2CCN(C(=O)OCC)CC2)C1 (stereo not given)	none
COC(=O)c1cc(OC)c(OC)cc1NC(=S)N1CCN(C)CC1	CYP2C19 inh 65
O=C([C@H](Cc1ccccc1)NS(=O)(=O)c1ccc(Cl)cc1)N1CC[C@@]2(O)CCCC[C@H]2C1	none
O=C(Nc1ccccc1)c1ccc(S(=O)(=O)N(CCO)CCO)cc1	none
CCN1CCN(c2nc3c(c(=O)n(C)c(=O)n3C)n2CCSc2nccc(C)n2)CC1	none
O=C(NC(c1ccccc1)c1ccccc1)C1CCCN(S(=O)(=O)c2cnc[nH]2)C1 (stereo not given)	CYP2C9 inhib 76.4
CN(C)S(=O)(=O)N1CCN(c2ccccc2)CC1	CYP2C19 inh 86.1
CC1CN(CCC(=O)Nc2ccc3c(c2)CCC3)CC(C)O1 (stereo not given)	CYP2C19 inh 51.9
COc1cccc2c1nc(C)c1cc(C)oc12	PostGolgi ctrl 31
CCc1nnc(NC(=O)CSc2nnc(-c3c[nH]c4ccccc34)n2CCOC)s1	none
N#Cc1cc2c(nc1SCc1cccnc1)CCCC2	CYP2C19 inh 78, CYP2C9 inhib 60
Cc1nn(C)cc1/C=N/NC(=O)C(C)(C)Oc1ccc(Cl)cc1	none
Cc1ccc(NCC(=O)N/N=C/c2cc3ccccc3nc2Cl)cc1	CYP2C9 inhib 54
COC(=O)c1ccccc1NC(=O)CN1C(=O)c2ccccc2S1(=O)=O	none
CSc1nsc(SC)c1NC(=O)OCc1ccccc1	CYP2C19 inh 89
CCN(CC)c1nc2n(c(=S)n1)CCS2	none
O=C(NCC1CCCO1)c1nn2cccnc2c1Cl (stereo not given)	none
CCOC(=O)CN1C(=O)C(=O)c2cccc(C)c21	none
O=C(NCC(=O)N1CCN(c2ncccn2)CC1)c1cccs1	CYP2C19 inh 59
O=C(NC1CCCCC1)C1CCCN1S(=O)(=O)c1cccc2nsnc12 (stereo not given)	CYP2C9 inhib 54
Cc1ccc(Nc2nc3ccccc3nc2-n2nc(C)cc2C)cc1	none
O=C(OCc1ccc(Cl)cc1)c1ccccc1C(=O)c1ccccc1	CYP2C19 inh 72
O=C(COC(=O)C1COc2ccccc2O1)NC(=O)NC1CCCCC1 (stereo not given)	none
CCOC(=O)N1CCN(C(=O)Nc2sc3nc4n(c(=O)c3c2C)CCC(C)CC4)CC1 (stereo not given)	none
CC1(C)Cc2c(c(N3CCOCC3)nc3sc4c(NN)ncnc4c23)CS1	none
CCC(=O)c1ccc(O)c(CC=C(C)C)c1	CYP2C19 inh 58, PostGolgi ctrl 31, CYP2C9 inhib 64
CCOC(=O)/C(=N/Nc1ccc(Cl)cc1)S(=O)(=O)c1ccc(Cl)cc1	none
Nc1c(C(=O)NCc2ccccc2)sc2nc(N3CCOCC3)c3c(c12)CCCC3	CYP2C9 inhib 86
COc1ccc(S(=O)(=O)Cc2ccc(C(=O)NC3CC3)o2)cc1	CYP2C9 activ 2.2
C=CCn1c(SCc2ccccc2C#N)nnc1-c1ccccc1O	CYP2C19 inh 98
O=C(Nc1ccc(OC(F)F)c(Cl)c1)c1cccc(OC(F)F)c1	CYP2C19 inh 88.2
CCn1c(=O)cc(OCC(=O)Nc2ccc(C)cn2)c2ccccc21	none
CCOCCCNC(=O)N[C@@H](Cc1ccccc1)C(=O)OC	none
CCOC(=O)C(=O)Nc1ccccc1C(=O)NC(C)C	none
Cc1ccc(C2CC(C(F)(F)F)n3nc(C(=O)NCCN4CCOCC4)cc3N2)cc1 (stereo not given)	none
CC(C)C(O)(C#CCN1CCCC1)c1ccccc1 (stereo not given)	CYP2C19 inh 50
